Screens as filed in PubChem BioAssay.
TROY signal inh = inhibitors of TROY-driven NF-kB signaling, primary screen, Q293 LMP1-TROYcd cells, NF-kB luciferase, uHTS; Q293 LMP1-TROYcd NF-kB luciferase reporter, 4 h; inhibition, % at 10 µM; 360,000 tested, 0.98% active; AID 1347056, 2019;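 active = compounds whose plate-normalised and pattern-corrected inhibition of the luciferase reporter signal at the single screening dose is 50% or more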
TWEAK Fn14 block = inhibitors of TWEAK-Fn14 signaling, primary screen, luciferase reporter cells, uHTS; TWEAK-stimulated Fn14 reporter cells, luciferase luminescence, 8 h; inhibition, % at 10 µM; 360,000 tested, 2% active; AID 1159606, 2016; in the data active = inhibition above about 50%
aSyn 5UTR inh = MLPCN primary screen, SNCA 5' untranslated region; alpha-synuclein 5'UTR reporter, inhibitor activity; inhibition, % (tested at 7.5 µM); 300,000 tested, 0.82% active; in the data active = inhibition above about 60%;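 note: H4 neuroglioblastoma cells stably carrying SNCA 5'UTR luciferase fusion; 0% = DMSO wells and 100% = positive control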
HIF-2a block = HIF-2a reporter inhibitors, primary screen, luminescence, 786-0 RCC cells; 360,000 tested, 0.72% active; inhibition, % at 18.8 µM; 786-0 RCC cells HIF-2a reporter, luciferase luminescence, overnight;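 active = inhibition of the luminescence signal of 40% or more relative to plate controls, in a single-dose primary screen at 18.75 µM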
HSP90 inh = HSP90 inhibitors, primary screen, cell lysate, luminescence; AID 1789, 2009; inhibition, % at 5.6 µM; Heat shock protein HSP 90 (rabbit reticulocyte lysate; luciferase refolding); Rabbit reticulocyte lysate, luciferase refolding luminescence, 3 h; 290,000 tested, 0.91% active;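 active = inhibition above the screen-wide mean plus 3 SD, computed separately per campaign, cut at about 16% in these data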;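 note: 0% = DMSO wells and 100% = 60 µM geldanamycin wells; inhibitors lower the luminescence because luciferase stays unfolded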
TRAIL sens C8 = viability loss with TRAIL in NB7+C8 cells, primary screen, TRAIL sensitizer project, cell-based, ATPlite luminescence. 360,000 tested, 1% active. inhibition (viability loss, TRAIL sensitization), % at 10 µM;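 active = compounds causing at least 50% loss of cell viability in the single-dose screen, relative to plate controls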
HSP90 confirm = HSP90 inhibitors, confirmation, cell lysate, luminescence; shares compounds with HSP90 inh; rabbit reticulocyte lysate, luciferase refolding luminescence, 3 h; inhibition, % at 5.9 µM; 2,300 tested, 64% active; AID 1846, 2009; in the data active = inhibition above about 18%;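 note: 0% = vehicle wells and 100% = reference inhibitor wells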
FLuc counter = firefly luciferase inhibitors, HSP90 counter-screen, confirmation, artefact control for HSP90 inhibitor project, biochemical, luminescence, triplicate | shares compounds with HSP90 inh | inhibition, % at 5.9 µM | 2,300 tested, 48% active | purified native firefly luciferase | AID 1847, 2009;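 active = inhibition above the mean inhibition of all tested sample wells plus 3 SD, cut at about 10% in these data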;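 note: 0% = DMSO with luciferase and 100% = wells lacking luciferase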
Target sequence (P08659 whole entry, looked up): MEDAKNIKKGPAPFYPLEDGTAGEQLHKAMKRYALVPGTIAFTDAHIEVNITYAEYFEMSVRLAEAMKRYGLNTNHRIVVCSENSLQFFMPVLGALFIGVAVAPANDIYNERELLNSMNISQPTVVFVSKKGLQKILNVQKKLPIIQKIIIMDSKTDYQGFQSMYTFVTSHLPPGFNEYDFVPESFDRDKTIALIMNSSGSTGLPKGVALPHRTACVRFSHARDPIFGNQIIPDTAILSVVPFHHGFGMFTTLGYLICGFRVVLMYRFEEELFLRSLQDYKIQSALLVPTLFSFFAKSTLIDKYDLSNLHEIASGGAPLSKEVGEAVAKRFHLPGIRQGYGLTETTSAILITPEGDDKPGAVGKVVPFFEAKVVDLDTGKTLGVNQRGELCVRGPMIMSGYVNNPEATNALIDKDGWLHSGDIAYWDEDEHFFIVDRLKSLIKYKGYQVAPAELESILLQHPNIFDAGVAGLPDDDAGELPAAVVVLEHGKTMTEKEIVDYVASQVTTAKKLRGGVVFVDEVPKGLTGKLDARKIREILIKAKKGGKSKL
Numbers without * were called inactive; ? = inconclusive; . = no result given. An excerpt weighted towards active compounds, which were near 3.9% of everything screened.

SMILES | TROY signal inh | TWEAK Fn14 block | aSyn 5UTR inh | HIF-2a block | HSP90 inh | TRAIL sens C8 | HSP90 confirm | FLuc counter
CC(C)CCn1cnc2c(oc3nc4c(cc32)CCCC4)c1=O | 55.3* | 76.0* | 60.1 | -71.4 | 19.3* | 27.8 | 51.2* | 34.6*
CCCCNc1ccc2c(c1)C1CC2CCN1C(=O)OCc1ccccc1 (stereo not drawn) | -38.9 | -34.8 | . | -234.6 | . | 15.9 | . | .
Nc1ccc(-c2nc3cc(N)ccc3s2)cc1 | -15.4 | -8.2 | . | -154.3 | 25.0* | 60.1* | 47.2* | 38.8*
O=C(O)c1ccc(N/N=C/c2ccc(-c3ccc(Cl)cc3Cl)o2)cc1 | 13.0 | -2.8 | -62.3 | -273.1 | 55.7* | 20.2 | -7.0 | -30.0
N#CC1=C(N)Oc2n[nH]c(-c3ccncc3)c2C1c1ccsc1 (stereo not drawn) | -3.2 | 21.9 | -6.5 | 6.3 | 17.0* | -5.3 | -0.7 | -7.4
Cc1ccccc1S(=O)(=O)NC(=O)C1(C)CCN1C(=O)CC(c1ccccc1)c1ccccc1 (stereo not drawn) | 7.0 | 0.5 | . | 2.5 | . | -1.4 | . | .
Cc1cccc(C)c1Cn1c(C)c(C(=O)NCc2ccc([N+](=O)[O-])cc2)sc1=O | 25.6 | 22.6 | . | -26.5 | . | -4.4 | . | .
O=C1OCCC1Sc1nnc(-c2ccc(Cl)cc2Cl)o1 (stereo not drawn) | 52.1* | 83.1* | 89.5* | 75.7* | 33.1* | 28.7 | 66.9* | 57.3*
CCOc1ccc(NC(=O)c2[nH]c(C)c(C(C)=O)c2C)cc1 | 18.2 | 26.7 | -76.3 | -75.0 | 19.4* | 6.8 | 12.3 | -2.5
CCOc1ccc2oc(C(=O)O)c(C)c2c1 | -40.2 | -14.8 | -7.6 | -54.4 | 1.2 | -11.3 | . | .
COc1ccc(-c2cn3c(C)c(C(=O)NCCN4CCOCC4)sc3n2)cc1 | -38.8 | 32.5 | -46.0 | -25.7 | 72.7* | -2.9 | 69.0* | -2.0
Cc1oc(-c2ccccc2)nc1CSc1nc2c(c(=O)[nH]1)CCC2 | 44.0 | 1.5 | 19.2 | 5.2 | -0.8 | 10.4 | . | .
Clc1ccc(/C=C/c2nc3ccccc3[nH]2)cc1 | 15.5 | 81.4* | ? | -46.0 | 35.1* | 87.9* | 68.6* | 62.8*
C#CCOCCOCCOCCNc1nc(N2CCN(C(=O)[C@H](CCCCN)n3cc([C@@H](N)C(C)CC)nn3)CC2)nc(N2CCN(C(=O)[C@H](Cc3cc4ccccc4[nH]3)n3cc([C@@H](N)CC(C)C)nn3)CC2)n1 (stereo partly drawn) | -6.2 | 6.4 | -7.1 | 14.6 | 20.7* | -11.4 | 2.2 | -7.6
Cc1ccc2oc(C(F)(F)C(F)F)cc(=O)c2c1 | 3.5 | 12.8 | 0.4 | 7.9 | 3.9 | -2.3 | . | .
Cc1nc2c(-c3ccc(F)cc3)c(C)nn2c(C)c1CCC(=O)NCCN1CCOCC1 | -15.9 | -18.3 | 21.0 | 5.5 | 39.7* | -11.1 | 4.2 | -0.2
CCOc1ccc2c(c1)c(N=Nc1cccc(C(=O)O)c1)c(O)n2C | -26.4 | -41.7 | -179.4 | -131.9 | 27.2* | 0.6 | 30.1* | 5.7
NNC(=O)Cn1c(-c2nonc2N)nc2ccccc21 | 18.4 | 3.9 | 10.4 | 17.2 | -0.3 | -2.1 | . | .
COc1cccc(C(C)(O)c2nc(-c3cnc4ccccc4c3)cs2)c1 (stereo not drawn) | 25.4 | 42.3 | . | -61.4 | . | 19.7 | . | .
COc1ccccc1NC(=O)/C(=C\c1cccnc1)NC(=O)c1ccccc1 | 1.4 | -12.1 | -6.5 | 16.5 | -1.2 | -10.5 | . | .
c1ccc2nc(-c3ccc(N4CCOCC4)cc3)ccc2c1 | 53.4* | 89.7* | 103.7* | -8.8 | 26.5* | 72.9* | 79.5* | 71.2*
CC(=O)/C(=C/N(C)C)C(=O)Nc1ccc(Cl)cc1Cl | 14.2 | -3.4 | -13.0 | -71.0 | -3.5 | -1.6 | . | .
CSC12CCCN(CCC(C(C)(C)C)C1)C2=O (stereo not drawn) | -15.2 | -10.0 | . | 10.7 | . | 1.5 | . | .
O=C1CC(C(=O)O)S/C(=N\N=C\c2ccc(Br)cc2)N1 (stereo not drawn) | -8.3 | 11.9 | 9.9 | 19.3 | 27.3* | 7.8 | 22.3* | -13.6
CC(C)c1ccccc1OCC(=O)NCC(c1cccs1)N1CCOCC1 (stereo not drawn) | 19.7 | 23.4 | 2.5 | 17.1 | 23.9* | -8.0 | 0.0 | -5.4
